target: KIF25; experiment: pooled miR-30 sensor sort-seq; sequence = guide strand; settings: shRNA

| Sequence | sensor-assay potency score (higher = more potent) |
| --- | --- |
| TAATTCCTAAGTCACTCTGTGG | -1.49 |
| TAACACAAACATTGTACCCATC | -0.837 |
| ACAAACATTGTACCCATCCAAG | -1.74 |
| AGAATCACCAGTAACTTCGCAT | -0.565 |
| TTGTAAACTTCCACTATGGAGA | -0.609 |
| TAACTTCGCATCGCCTCCGAGG | -1.63 |
| TTATTGTAAACTTCCACTATGG | -0.569 |
| ATAACACAAACATTGTACCCAT | 0.237 |
| TAGAGTCACCGTAATTATCAGG | -1.12 |
| TATAGCTCTTTCCGCTGCCCGT | -1.1 |

target: KIF26A; experiment: as above; settings: shRNA

| Sequence | sensor-assay potency score (higher = more potent) |
| --- | --- |
| TAGCTTGTCGAGAAGCAGGGCA | -0.503 |
| TCATCGATCTCGTACACCTTGA | -0.779 |
| TTGTCCTTGGTCTTGGAGGCGG | -1.26 |
| TACACCTTGATCTCGAACGGCT | -0.449 |
| TTCTTGGGGGACTTGAGGCTGC | -0.669 |
| TCAAACTCATCATTGATGCTGC | 0.23 |
| TTGAGCTCCACCAGCTTCGTGT | -0.457 |
| TACTGGTAGACGTGCAGCGTGA | -1.25 |
| TCGCTTGAGCTCCACCAGCTTC | -1.81 |
| ATCTCGTACACCTTGATCTCGA | -0.604 |
| TGTGCTGCTTCTACCTTGCTGG | -0.279 |
| TCGAAGGCAAACATCTTGGGAA | 0.12 |

target: KIF2C; experiment: as above; settings: shRNA

| Sequence | sensor-assay potency score (higher = more potent) |
| --- | --- |
| TATGTGTCTTGCCACTTCCTGT | -0.789 |
| TTTGTCTGCTAGCCTGCTCTTC | -1.15 |
| TTCTGTTTCCATTTGAATCAAC | -0.604 |
| TTGGAGTTGACGGATCTCCGTT | -0.171 |
| TTTCTTGGCCAATTCTTGCTTA | 0.0812 |
| TTCTCCAAGTTCACAGTCCTTA | -0.384 |
| TTGCTGTATGATCTCCTTGAGC | -1.21 |
| TTCAAAGATTGTCTGTACCAGT | -0.672 |
| TAACACAGACACATATTCTGTG | 0.393 |
| TTGCTCTTCCATCTCCTCGCTG | -0.535 |
| TGAACCTGTAGACAACTTCATT | -1.25 |

target: KIR2DL5B; experiment: as above; settings: shRNA

| Sequence | sensor-assay potency score (higher = more potent) |
| --- | --- |
| TACATGGGAGCTAGCAACCCGG | -1.49 |
| TACATGTCAAATGAGCTCCTGG | -0.149 |
| ACAAGCAGTGGGTCACTCGGGT | -0.672 |
| TTCTTTTTGTTGGAGCAGCAGC | -0.965 |
| TTTTGTTGTAGAGCTCAGGGAC | 0.231 |
| TTGTACAGACTGAAGATGGTAA | -0.188 |
| TTGATCATCAGAGTCCTCCCTG | 0.731 |

Reference: the OligoGym collection
